Source: PubChem
An excerpt weighted towards active compounds, which were near 4% of everything screened.
Peg3 prom inh = Peg3 promoter-driven luciferase inhibitors, primary screen, cell-based, HeLa, luciferase luminescence. HeLa PEG-Prom luciferase reporter, overnight. inhibition, % at 20 µM. actives 1.7% (n = 360,000);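 active = inhibition of at least 50% at 20 µM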
CF NFkB inh = inhibitors of PAF-induced NF-kB signaling, primary screen, cell-based, GFP fluorescence, uHTS | KKLEB NF-kB-GFP reporter, GFP fluorescence overnight | inhibition, % at 5 µM | actives 0.86% (n = 360,000) | AID 588850, 2011;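 active = at least 50% inhibition at 5 µM, scaled per plate between neutral and stimulator controls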;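 also: PAF is a Pseudomonas aeruginosa culture filtrate used as stimulus; plate controls were PAF-stimulated DMSO wells for no effect and unstimulated DMSO wells for full effect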
TROY signal inh = inhibitors of TROY-driven NF-kB signaling, primary screen, Q293 LMP1-TROYcd cells, NF-kB luciferase, uHTS | Q293 LMP1-TROYcd NF-kB luciferase reporter, 4 h | AID 1347056, 2019 | inhibition, % at 10 µM | actives 0.98% (n = 360,000);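 active = compounds whose plate-normalised and pattern-corrected inhibition of the luciferase reporter signal at the single screening dose is 50% or more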
KKLEB tox = cytotoxicity in KKLEB CF airway cells, primary screen, cytotoxicity control for CF NF-kB inhibitor project, cell-based, uHTS, fluorescence assay plates; KKLEB CF airway cells viability, ATPlite luminescence, overnight; active compounds read low; cells stimulated with P. aeruginosa culture filtrate; AID 602141, 2011; activity change (cytotoxicity), % at 5 µM; actives 0.36% (n = 360,000);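 active = corrected activity change at or below -50% at 5 µM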
TWEAK-Fn14 inh = inhibitors of TWEAK-Fn14 signaling, primary screen, luciferase reporter cells, uHTS | TWEAK-stimulated Fn14 reporter cells, luciferase luminescence, 8 h | inhibition, % at 10 µM | actives 2% (n = 360,000) | AID 1159606, 2016; in the data active = inhibition above about 50%
HIF-2a inh = HIF-2a reporter inhibitors, primary screen, luminescence, 786-0 RCC cells | 786-0 RCC cells HIF-2a reporter, luciferase luminescence, overnight | inhibition, % at 18.8 µM | actives 0.72% (n = 360,000);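 active = inhibition of the luminescence signal of 40% or more relative to plate controls, in a single-dose primary screen at 18.75 µM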
* = called active by the depositor; / = not tested or not shown; ! = repeats disagree.

SMILES	Peg3 prom inh	CF NFkB inh	TROY signal inh	KKLEB tox	TWEAK-Fn14 inh	HIF-2a inh
CCOc1ccc(C2=Nn3c(nnc3-c3ccco3)SC2)cc1	25.5	-3.0	-16.1	-68.5*	-28.3	-9.0
Oc1ccccc1-c1cc(C(F)(F)C(F)F)nc(-c2ccccc2)n1	7.6	15.7	-2.9	5.8	1.5	-5.2
CN(C)c1ccc(N=C/C=C2\N(C)c3ccccc3C2(C)C)cc1	-145.0	6.4	11.8	2.2	51.5*	-117.0
O=C(Nc1c2ccccc2nc2ccccc12)C(Cl)(Cl)Cl	96.4*	-84.7	-46.5	8.3	-74.6	14.8
O=S(=O)(c1ccccc1)c1nc(-c2ccccc2)oc1N1CCCC1	-7.3	-7.6	9.1	-3.0	3.5	10.2
CCCc1nn(C)c(C(=O)Nc2cccc(Cl)c2)c1Cl	-21.6	1.4	70.5*	9.6	77.6*	-10.1
c1ccc(COc2ccccc2CNC23CC4CC(CC(C4)C2)C3)cc1	74.6*	19.2	-1.9	-11.9	-25.2	13.0
O=C(CSc1nnnn1C1CC1)N1CCN(c2ccc(O)cc2)CC1	12.0	-18.8	-29.8	6.6	-1.2	-6.4
CSc1nc(N)c(C#N)c(-c2ccc(Cl)cc2)c1C#N	57.8*	-2.8	-19.8	-4.7	32.3	38.2
COC(=O)c1c(-c2ccc3ccccc3c2)csc1NC(=O)Cc1ccc(OC)c(OC)c1	41.6	16.5	46.9	-5.7	65.3*	8.5
COc1ccc(-c2nnn(Cc3ccccc3)n2)cc1OC	-27.7	-10.7	-12.4	-6.0	5.7	-70.8
CN(C)CCCNC(=S)NCC(c1ccc(Cl)cc1Cl)c1c[nH]c2ccccc12 (centres undefined)	103.3*	18.5	0.1	-2.0	-45.6	11.8
Cc1cccc(Nc2nc3c(S(=O)(=O)c4ccccc4)nnn3c3ccccc23)c1	1.5	-6.7	53.2*	-9.8	-44.1	15.9
Cc1ccccc1NC(=O)c1cc(C(=O)c2cc(Cl)ccc2O)cn(-c2ccccc2C)c1=O	-37.4	48.5	38.1	-42.9	87.3*	-42.2
Cc1ccccc1NC(=S)N(Cc1cccnc1)Cc1ccco1	13.8	-5.0	-20.1	-12.1	59.7*	11.5
C[C@H](CO)N1C[C@H](C)[C@@H](CN(C)S(=O)(=O)c2ccc(Oc3ccccc3)cc2)OCc2cnnn2CCCC1=O	7.2	9.5	2.4	-15.0	16.4	17.9
Nc1c(C(=O)NCC2CCCO2)sc2nc3c(c(-c4ccco4)c12)CC/C3=C\c1ccco1 (centres undefined)	10.9	2.5	9.0	-12.8	88.9*	0.9
O=C1C(Nc2ccccc2)=C/C(=N/S(=O)(=O)c2cccs2)c2ccccc21	105.4*	99.5*	48.3	-91.1*	96.9*	-4.6
CCN(CC)c1ccc(C(=O)OCC(=O)Nc2ccccc2-c2ccccc2)cc1	20.8	3.4	39.1	-14.0	72.5*	26.4
COc1ccc2c(c1)c(C(=O)O)c(C)n2-c1ccccc1	5.8	0.9	4.4	-1.2	-15.6	4.3
COc1cccc(S(=O)(=O)Nc2ccc3c(c2)OCCO3)c1	8.4	7.7	52.1*	0.0	76.3*	15.1
COc1cccc(-c2cc(C(=O)Nc3ccncc3)c3ccccc3n2)c1	4.7	-35.4	3.5	7.2	88.9*	-2.0
O=C(Nc1sc2c(c1C(=O)O)CCC2)c1ccccc1	-144.1	14.2	-34.2	-1.2	35.6	-144.0
COc1ccc(C(CNC(=O)Cn2c(=O)oc3ccccc32)N(C)C)cc1 (centres undefined)	6.0	-12.9	-10.5	5.6	0.2	8.2
Cc1ccc(NC(=O)CSc2nc(NS(=O)(=O)c3ccc(C)cc3)cc(=O)[nH]2)cc1	2.5	7.2	-1.7	-11.9	3.4	7.8
SMILES	Peg3 prom inh	CF NFkB inh	TROY signal inh	KKLEB tox	TWEAK-Fn14 inh	HIF-2a inh
CCn1c2ccccc2c2cc(/C=N/n3cnnc3)ccc21	38.0	-13.4	45.5	-26.5	-44.6	23.1
CC(=O)c1ccc(NC(=O)C(C)OC(=O)/C=C/c2ccco2)cc1 (centres undefined)	-32.7	-5.9	-2.5	-0.9	7.1	10.3
NNc1nc2c(F)cccc2s1	-39.9	3.6	68.5*	4.9	62.1*	-85.2
CC1SC(C)C(=O)N(CC(=O)Nc2ccc3c(c2)OCO3)C1=O (centres undefined)	-2.7	-4.3	-6.2	-19.5	-19.8	-18.0
Cc1ccc(NC(=O)CNc2cc(S(=O)(=O)N3CCOCC3)ccc2NCC2CCCO2)cc1F (centres undefined)	-29.0	-13.9	-29.2	-9.1	-32.0	-77.0
N#Cc1c(-c2ccccc2Cl)c2c([nH]c1=O)-c1ccccc1OC2	7.6	-8.6	3.4	8.5	-19.5	7.2
C/C(=N/NC(=O)c1ccc(C(C)(C)C)cc1)c1ccccn1	-94.8	26.0	-41.0	-5.8	44.9	-169.6
O=[N+]([O-])c1ccccc1N/N=C\c1ccccc1Cl	-329.0	-4.0	-77.1	3.6	-34.2	-194.3
O=C(O)CCNC(=O)c1ccc(NC(=O)Cc2ccc(Cl)cc2)cc1	0.5	0.3	-21.4	-6.0	-12.9	-5.6
O=C(O)c1c[nH]c(=O)c2ccccc12	6.8	6.0	-4.7	-12.0	2.5	13.8
Cc1ccc(N2C(=O)c3ccccc3C2=O)cc1Cl	-8.0	-9.1	-42.7	11.8	15.1	-55.6
COC(=O)c1ccc(-c2nc3ccccc3[nH]2)cc1	-118.1	-12.1	-4.1	2.4	55.6*	-111.3
O=C(O/N=C\c1ccc(N2CCCCC2)c([N+](=O)[O-])c1)c1c(F)cccc1F	-29.3	14.1	/	-4.0	78.0*	-43.3
COc1ccc(-c2nc(CN3CCN(c4ncnc5ccccc45)CC3)c(C)o2)c(OC)c1	19.1	-16.2	29.3	-2.3	59.0*	13.2
CSc1cccc(NC(=O)CSc2ccc(C)cc2)c1	-73.0	1.2	-51.7	-1.8	-22.4	-120.5
NC(CCc1ccccc1)c1csc(Nc2nncc3ccccc23)n1 (centres undefined)	89.8*	26.2	-16.2	-7.8	-32.3	-4.2
CC(C)=CCc1cc([C@@H]2COc3c(ccc4c3C=CC(C)(C)O4)C2)c(O)cc1O	83.8*	-8.2	10.1	-6.2	63.4*	-3.7
c1ccc(-n2cnc3cc(NCc4ccccn4)ccc32)cc1	-95.0	10.1	42.4	-6.5	56.9*	-32.1
C[N+](C)(C)CCCCCC[N+](C)(C)C	-4.8	0.6	6.6	-14.2	-14.8	-2.4
